Assay results taken from PubChem BioAssay AID1259343 (VanderVen Lab, College of Veterinary Medicine, Cornell …, 2017).
Among all 6,200 compounds or so, about 2,900 (47%) were called active. So high a share suggests a set chosen from earlier hits. The list shows a part of the results. A number with no mark means an inactive call. No stated cut-off is given here; in the data, active means inhibition above about 50%; inactive means the rest.

Test: Mycobacterium tuberculosis growth inhibition, primary screen (AID 1259343)
Conditions: inhibition: at 10 µM, stronger effect = higher value; outcome: 10 uM
With `Fc1ccccc1-c1noc2nc(OCc3ccccn3)ccc12` the inhibition was 90.2% (active).
With `Clc1ccc(-c2cnnc(N3CCC(c4ccncc4)CC3)n2)cc1` the inhibition was 21.9%.
For `O=C(O)c1cnc(/C=C/c2cc(Br)cs2)s1`, the inhibition was -34.7%.
For `O=C(NCC1CCCCN1)c1cc(OCC(F)(F)F)ccc1OCC(F)(F)F` (stereo not drawn), the inhibition was 84.3% (active).
Molecule `O=C(CN1CCN(S(=O)(=O)N2CCCCCC2)CC1)Nc1ccc2ccccc2c1` has an inhibition of 3.56%.
With `O=C(CN1CCCCCC1)Nc1ccc(C(F)(F)F)cc1` the inhibition was 71.2% (active).
In the case of `O=C(Nc1ccc(-c2nc3ccccc3o2)cc1)C1CCN(C(=O)C2CCCCO2)CC1` (stereo not drawn), the inhibition is reported as 34.5%.
With `O=c1oc2ccccc2c(O)c1C(c1ccccc1O)c1c(O)c2ccccc2oc1=O` the inhibition was 90.2% (active).
In the case of `O=S(=O)(Nc1ccc(F)cc1F)c1ccccc1Cl`, the inhibition is reported as 82.3% (active).
Molecule `Cn1cccc1C(=O)NS(=O)(=O)c1ccc(C#N)c(Cl)c1` has an inhibition of 15%.
In the case of `O=C(c1ccc(C(F)(F)F)c(F)c1)N1CCC(Cc2ccc(-n3cccc3)cc2)CC1`, the inhibition is reported as 63.9% (active).
With `O=C(CN1CCN(CCC23CC4CC(CC(C4)C2)C3)CC1)N1CCCCC1` the inhibition was 9.26%.
In the case of `C(=Nn1c(-c2ccco2)csc1=NC1CCCCC1)c1ccccn1`, the inhibition is reported as -7.16%.
With `CCCOc1ccc(Cn2c(=O)oc3ccc(C)cc32)cc1` the inhibition was 67.2% (active).
For `Oc1c(C(c2ccc(Cl)cc2)N2CCCC2)ccc2cccnc12` (stereo not drawn), the inhibition was 92% (active).
For `CN(C)c1nc(N)nc(Cn2nc(-c3ccc(F)cc3)oc2=O)n1`, the inhibition was 91.8% (active).
In the case of `O=C(Nc1ccc(Oc2ccccc2)cc1)C1CC(=O)N(C2CC2)C1` (stereo not drawn), the inhibition is reported as 66.1% (active).
With `O=c1oc(-c2ccc([N+](=O)[O-])cc2Cl)nc2cc(Cl)ccc12` the inhibition was 28.8%.
For `C=C(Br)Cn1c(C=Cc2ccccc2)nc2ccccc21`, the inhibition was 89.4% (active).
`CC(C)c1nc(Cn2ccnc2-c2ccc(C3CCCCO3)s2)no1` (stereo not drawn) gave an inhibition of -7.76%.
`Cc1ccc(N2C(=O)N(CCOc3cccc(Br)c3)C(=O)C2C)cc1` (stereo not drawn) showed an inhibition of 27.6%.
In the case of `CCCc1cnc(Nc2nc(C(N)Cc3ccc(C(F)(F)F)cc3)cs2)nc1` (stereo not drawn), the inhibition is reported as 50.7% (active).
For `Brc1ccc(CSc2nnc(-c3ccc4c(c3)OCO4)o2)cc1`, the inhibition was 59.2% (active).
Work on `CN=c1scc(-c2ccco2)n1N=Cc1sccc1C` yielded an inhibition of 42.1%.
For `COc1ccc(/C=C/c2nc3cc(C)ccc3s2)cc1O`, the inhibition was 23.6%.
In the case of `Nc1ccc2scnc2c1`, the inhibition is reported as 94.5% (active).
For `Cc1ccc(Nc2nc(C)c([N+](=O)[O-])c(N3CCOCC3)n2)c(C)c1`, the inhibition was 2.59%.
In the case of `O=S1(=O)C(c2ccccc2)=CC1c1ccccc1` (stereo not drawn), the inhibition is reported as 49.3%.
In the case of `O=C(CCc1ccc(O)cc1)c1c(O)cc(O)cc1O`, the inhibition is reported as 93.3% (active).
With `O=C(CCl)c1ccc(NC(=O)c2ccco2)cc1` the inhibition was 44.1%.
`CCc1nn2c(NCCOC)cc(C)nc2c1-c1ccccc1` gave an inhibition of 32.2%.
In the case of `CCCNc1nc(SC)nc2c1cnn2CCNC(=O)c1c(F)cccc1Cl`, the inhibition is reported as 60.4% (active).
`C=CCN(Cc1ccc(Cl)s1)C(=O)CSc1nnc(-c2ccc(C)cc2)o1` showed an inhibition of 21.2%.
In the case of `Nc1nnc(SCc2ccc(Br)cc2F)s1`, the inhibition is reported as 28.8%.
Work on `CCCn1cc(CNC(=O)c2ccc(Cl)cn2)cn1` yielded an inhibition of -32.2%.
For `CCOC(=O)C1(Cc2cccc(OC)c2)CCN(CC#Cc2ccccc2)CC1`, the inhibition was 28.5%.
In the case of `O=C(NCc1ccc(OC(F)F)cc1)c1cnccn1`, the inhibition is reported as 85.3% (active).
In the case of `CCc1cc(=O)[nH]c(-n2nc(C)cc2NC(=O)c2cccc([N+](=O)[O-])c2)n1`, the inhibition is reported as 102% (active).
With `CCCc1cc(=O)[nH]c(-n2nc(C)cc2NC(=O)Cc2cccs2)n1` the inhibition was -25.1%.
With `O=c1cc(-c2ccccc2)oc2cc(O)c(O)cc12` the inhibition was 95.7% (active).
`CCCc1nc(N2CC[C@@H](c3ccc4ccccc4c3)[C@H](O)C2)no1` showed an inhibition of 23%.
With `COc1cccc(OC)c1OCCOc1ccc(C)cc1Br` the inhibition was 76.4% (active).
Molecule `CN(CC1=CC[C@H]2C[C@@H]1C2(C)C)Cc1nnc(-c2ccccc2)o1` has an inhibition of 39%.
For `O=S(=O)(Nc1ccc(F)c(F)c1F)c1ccc(Cl)cc1F`, the inhibition was 79.2% (active).
`Cc1cnc(NC(=O)C2=C(O)c3ccccc3S(=O)(=O)N2C)s1` gave an inhibition of 34.9%.
For `Cn1c(SCC(N)=O)nc2scc(-c3ccc(F)cc3)c2c1=O`, the inhibition was 66.5% (active).
For `c1nc(NC2CCCCCC2)c2c3c(sc2n1)CCCC3`, the inhibition was 94.5% (active).
With `Cn1nc2c(c1NC(=O)c1ccc(Cc3ccccc3)cc1)CCC2` the inhibition was 83.6% (active).
`CCc1ccc(C(CNC(=O)Cc2ccc(C(F)(F)F)cc2)N(C)C)cc1` (stereo not drawn) showed an inhibition of 19.9%.
With `Oc1cccc2ccc(C=Cc3cccc(Br)c3)nc12` the inhibition was 90.5% (active).
For `c1csc(COc2ccc3c(C4CC4)noc3n2)c1`, the inhibition was 82.4% (active).
In the case of `O=C(C=Cc1ccc(Br)o1)NC1CCCCCC1`, the inhibition is reported as 89.5% (active).
In the case of `CC(=O)N[C@H]1CCN(CC(=O)Nc2ccc(Cl)c(C)c2)C1`, the inhibition is reported as 33.5%.
Work on `C=Cc1ccc(Cn2c(C)c(C(=O)Nc3ccc(OC)cc3)sc2=O)cc1` yielded an inhibition of 2.61%.
For `CC(NS(=O)(=O)CC1CCCCC1)c1cc2ccccc2o1` (stereo not drawn), the inhibition was 91.2% (active).
In the case of `CCCC1CCC(c2ccc(C#N)c(=O)[nH]2)CC1` (stereo not drawn), the inhibition is reported as 89.8% (active).
In the case of `Cc1cccc(Cn2c(SC(C)C)nc3c2c(=O)n(C)c(=O)n3C)c1`, the inhibition is reported as 81.2% (active).
With `Clc1cc(CNCC2COc3ccccc3O2)cc2c1OCCO2` (stereo not drawn) the inhibition was 11.4%.
`Cn1c2ccccc2n2c3ncccc3c(=O)c(C#N)c12` showed an inhibition of 41.8%.
In the case of `Fc1ccccc1Cc1noc(CN2CCN(c3nc4ccccc4s3)CC2)n1`, the inhibition is reported as 60.6% (active).
In the case of `Cc1cnc(C)c(N2CCN(Cc3nc(-c4ccc5c(c4)OCO5)no3)CC2)n1`, the inhibition is reported as 92.2% (active).
`CCN(CC)c1ccc(/C=C2\SC(=S)N(Cc3ccccc3)C2=O)c(O)c1` showed an inhibition of -15.2%.
Work on `c1ccc(-c2cnnc(N3CCCCCCC3)n2)cc1` yielded an inhibition of 48.8%.
